Results from PubChem BioAssay (EPA / NIEHS).
Records with an inconclusive call do not appear. Active and inactive are the calls of the source. How the source made its calls, unless noted: active means hit-call score of the fitted dose curve at least 0.9, where 1 is the maximum; inconclusive means response in the unintended direction; inactive means score below 0.9.

What was measured:
[1] = target: human Thyroid hormone Receptor beta (TRb), THRB (gene 7068) (UniProt P10828); assay: ATG_hTRb_XSP2: Attagene TRANS-FACTORIAL Multi-Species (XSP2) HepG2 Assay for human Thyroid hormone Receptor beta (TRb) (AID 2283840);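 further: actives raise reporter mRNA so potency reflects agonist-like gain of signal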
How it was run: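 Activity of exogenous human TRb–Gal4 fusion measured by reporter mRNA from RT-PCR and capillary electrophoresis, 24 h after dosing transfected HepG2. 6-alpha-fluorotestosterone (3 nM) and norgestrel (1.5 nM) present. Gain-of-signal fit relative to DMSO.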

[2] = test system: Sodium/Iodide Symporter (NIS), SLC5A5 (gene 6528); assay: CPHEA_Stoker_NIS_Inhibition_RAIU: CPHEA's Radioactive Iodide Uptake (RAIU) Assay for Sodium/Iodide Symporter (NIS) Inhibition, Stoker and Laws Labs (AID 2283841)
How it was run: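 HEK293T cells stably expressing human NIS (hNIS-HEK293T-EPA) were exposed to test chemicals at 0.001–100uM (0.5% final DMSO) with 125I at a final 329pM in HBSS/10mM HEPES pH 7.4. After 2 hours at room temperature and ice-cold washes, intracellular 125I was counted as CPM and normalized to DMSO wells.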

[3] = CPHEA_Stoker_NIS_Cytotoxicity: Cytotoxicity Assessment for CPHEA's Radioactive Iodide Uptake (RAIU) Assay for Sodium/Iodide Symporter (NIS) Inhibition, Stoker and Laws Labs (AID 2283897);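 on AC50: active means loss of ATP signal versus DMSO meaning cytotoxicity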
How it was run: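 hNIS-HEK293T-EPA human kidney cells were exposed for 2 hours at room temperature to test chemicals (0.001–100uM, 0.5% final DMSO) in HEPES-buffered HBSS, pH 7.4. Viability was read as ATP content by luciferase bioluminescence, loss of signal versus DMSO.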

PGR (gene 5241) [4] = target: PGR (gene 5241) (UniProt P06401); assay: TOX21_PR_BLA_Followup_Antagonist_ratio: Tox21 HEK293 Progesterone Receptor (PR) Antagonism Beta-lactamase Follow-Up Assay, Ratio (AID 2283934)
How it was run: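 PR-UAS-bla HEK293T cells, 3,000/well in 2% charcoal-stripped FBS, given compound plus 1nM R5020 agonist for 16 hr at 37C. Beta-lactamase FRET substrate 2 hours, ratio cleaved/uncleaved fluorescence; viability by CellTiter-Glo in same wells.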

[5] = TOX21_PR_BLA_Followup_Agonist_viability: Viability Assessment in the Tox21 HEK293 Progesterone Receptor (PR) Agonism Beta-lactamase Follow-Up Assay (AID 2283935);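 further: signal loss means lower viability so actives are cytotoxic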
How it was run: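 PR-UAS-bla HEK293T cells in 2% charcoal-stripped FBS medium, plated 6 hr before compound addition, exposed 16 hr at 37C. Viability read by CellTiter-Glo ATP luminescence after 30 min at room temperature, in the same wells as the beta-lactamase readout.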

[6] = TOX21_PR_BLA_Followup_Antagonist_viability: Viability Assessment in the Tox21 HEK293 Progesterone Receptor (PR) Antagonism Beta-lactamase Follow-Up Assay (AID 2283936);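 further: hits lower the luminescence signal meaning cytotoxicity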
How it was run: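 PR-UAS-bla HEK293T cells (3,000/well, 2% charcoal-stripped FBS) given compound plus R5020 agonist, 16 h at 37C. CellTiter-Glo added after bla read, 30 min at room temperature; luminescence loss indicates cytotoxicity.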

PGR (gene 5241) [7] = target: PGR (gene 5241) (UniProt P06401); assay: TOX21_PR_LUC_Followup_Antagonist: Tox21 HEK293 Progesterone Receptor (PR) Antagonism Luciferase Follow-Up Assay (AID 2283938);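 further: curve fitted upward as signal gain over DMSO baseline despite antagonist label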
How it was run: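 Luminescence from ONE-Glo was measured 30 min after reagent addition, following 16 h exposure of HEK293-PR-A-luc cells (3,000/well, plated 5 h earlier) to DMSO-dissolved compounds at 37C; DMSO served as baseline.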

[8] = target: human Thyroid hormone Receptor alpha (TRa), THRA (gene 7067) (UniProt P10827); assay: ATG_hTRa_XSP2: Attagene TRANS-FACTORIAL Multi-Species (XSP2) HepG2 Assay for human Thyroid hormone Receptor alpha (TRa) (AID 2283838)
How it was run: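 HepG2 cells were transiently transfected with GAL4-UAS reporter units for chimeric human TRa-Gal4 and dosed for 24 hours, with 3 nM 6-alpha-fluorotestosterone and 1.5 nM norgestrel present. Reporter mRNA was quantified by RT-PCR, FAM labelling and capillary electrophoresis, with gain of signal fitted versus DMSO.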

PGR (gene 5241) [9] = target: PGR (gene 5241) (UniProt P06401); assay: TOX21_PR_BLA_Followup_Agonist_ratio: Tox21 HEK293 Progesterone Receptor (PR) Agonism Beta-lactamase Follow-Up Assay, Ratio (AID 2283933)
How it was run: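 PR-UAS-bla HEK293T cells in medium with 2% charcoal-stripped FBS were dosed after 6 h plating and incubated 16 h at 37C. LiveBLAzer FRET substrate was added for 2 h at room temperature. Cleaved/uncleaved substrate ratio fitted against DMSO; CellTiter-Glo viability run in the same wells.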

PGR (gene 5241) [10] = target: PGR (gene 5241) (UniProt P06401); assay: TOX21_PR_LUC_Followup_Agonist: Tox21 HEK293 Progesterone Receptor (PR) Agonism Luciferase Follow-Up Assay (AID 2283937; active means hit-call score of the fitted dose curve at least 0.9, where 1 is the maximum; inactive means score below 0.9)
How it was run: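 HEK293-PR-A-luc cells, conditioned 5 days in 10% charcoal-stripped FBS medium, seeded 3,000/well for 5 h, then compound-treated 16 h at 37C. ONE-Glo luminescence read after 30 min at room temperature; gain of signal versus DMSO.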

[11] = ATG_XTT_Cytotoxicity_XSP2: Cytotoxicity Assessment in the Attagene TRANS-FACTORIAL Multi-Species (XSP2) HepG2 Assay (AID 2283837)
How it was run: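 HepG2 cells, transiently transfected with multiple reporter constructs, exposed to chemical for 24 h. Cell number assessed with XTT fluorescence read-out; loss of signal fitted relative to DMSO.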

Chain of human Thyroid hormone Receptor beta (TRb), THRB (gene 7068) (P10828 whole entry, looked up, the tested form may be a part): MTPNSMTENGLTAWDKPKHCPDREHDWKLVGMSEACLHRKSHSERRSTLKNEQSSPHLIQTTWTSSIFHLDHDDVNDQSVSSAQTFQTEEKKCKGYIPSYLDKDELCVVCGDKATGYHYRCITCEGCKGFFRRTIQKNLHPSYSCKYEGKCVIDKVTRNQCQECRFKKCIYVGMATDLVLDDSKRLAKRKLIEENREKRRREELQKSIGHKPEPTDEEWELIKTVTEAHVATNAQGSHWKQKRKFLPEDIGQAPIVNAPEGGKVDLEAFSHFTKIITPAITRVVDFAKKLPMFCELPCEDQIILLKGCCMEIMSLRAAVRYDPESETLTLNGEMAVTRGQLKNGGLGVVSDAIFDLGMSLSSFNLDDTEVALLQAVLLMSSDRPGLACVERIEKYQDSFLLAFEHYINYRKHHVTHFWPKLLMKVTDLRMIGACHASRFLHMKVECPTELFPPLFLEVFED
Chain of PGR (gene 5241) (P06401 whole entry, looked up): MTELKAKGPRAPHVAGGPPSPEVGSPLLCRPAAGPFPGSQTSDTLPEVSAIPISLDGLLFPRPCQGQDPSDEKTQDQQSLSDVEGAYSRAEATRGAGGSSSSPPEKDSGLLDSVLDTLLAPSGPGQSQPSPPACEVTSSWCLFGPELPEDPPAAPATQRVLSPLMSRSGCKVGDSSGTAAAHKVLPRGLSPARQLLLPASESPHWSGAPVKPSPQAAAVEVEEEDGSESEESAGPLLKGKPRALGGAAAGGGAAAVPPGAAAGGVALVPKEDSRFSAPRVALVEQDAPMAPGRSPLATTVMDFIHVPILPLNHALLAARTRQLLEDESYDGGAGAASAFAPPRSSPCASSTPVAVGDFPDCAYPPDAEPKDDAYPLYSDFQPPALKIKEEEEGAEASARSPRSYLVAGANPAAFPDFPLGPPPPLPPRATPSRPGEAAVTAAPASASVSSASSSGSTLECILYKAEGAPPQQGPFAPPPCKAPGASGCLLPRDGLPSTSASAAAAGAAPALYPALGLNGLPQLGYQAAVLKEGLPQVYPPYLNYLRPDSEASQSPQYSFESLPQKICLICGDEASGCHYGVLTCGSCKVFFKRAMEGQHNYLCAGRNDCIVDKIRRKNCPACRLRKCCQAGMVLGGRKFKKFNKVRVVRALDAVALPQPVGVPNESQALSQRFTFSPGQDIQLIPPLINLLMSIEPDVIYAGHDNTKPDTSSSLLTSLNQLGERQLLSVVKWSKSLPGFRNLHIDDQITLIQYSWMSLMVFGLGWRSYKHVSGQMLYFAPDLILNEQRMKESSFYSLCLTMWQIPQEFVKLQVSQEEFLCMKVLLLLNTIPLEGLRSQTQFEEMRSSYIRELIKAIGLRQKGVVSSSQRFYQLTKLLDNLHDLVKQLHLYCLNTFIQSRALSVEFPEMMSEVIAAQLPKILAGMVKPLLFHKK
Chain of human Thyroid hormone Receptor alpha (TRa), THRA (gene 7067) (P10827 whole entry, looked up, the tested form may be a part): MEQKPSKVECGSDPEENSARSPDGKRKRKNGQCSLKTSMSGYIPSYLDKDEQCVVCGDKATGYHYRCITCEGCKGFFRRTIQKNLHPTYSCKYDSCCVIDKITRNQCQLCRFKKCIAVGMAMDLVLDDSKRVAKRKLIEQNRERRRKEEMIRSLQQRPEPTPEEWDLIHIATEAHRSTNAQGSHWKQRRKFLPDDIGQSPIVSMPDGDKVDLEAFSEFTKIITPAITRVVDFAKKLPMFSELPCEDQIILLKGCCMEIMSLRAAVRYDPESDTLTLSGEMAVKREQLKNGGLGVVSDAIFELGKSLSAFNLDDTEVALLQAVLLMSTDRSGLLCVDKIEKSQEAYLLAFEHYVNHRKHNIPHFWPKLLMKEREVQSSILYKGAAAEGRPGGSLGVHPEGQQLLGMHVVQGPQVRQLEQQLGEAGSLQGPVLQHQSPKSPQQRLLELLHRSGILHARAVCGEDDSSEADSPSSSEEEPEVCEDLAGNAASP

Which outcome [1] does the source give for `CC(C)CCCCCCc1ccc(O)cc1` here?
The outcome was “inactive”.

And the outcome [2]?
The outcome was “inactive”.

What about the outcome [3] of the same compound?
Its outcome is “inactive”.

What about the outcome (PGR (gene 5241) [4]) of the same compound?
The outcome was “inactive”.

And the outcome [5]?
Its outcome is “inactive”.

What about the outcome [6] of the same compound?
Its outcome is “inactive”.

What about the outcome (PGR (gene 5241) [7]) of the same compound?
The outcome was “inactive”.

Which results are given for `CCCN(CCC)C(=O)SCC`?
outcome [2]: inactive; outcome [3]: inactive

With `N#CSCSc1nc2ccccc2s1` as the compound, how does the AC50 [2] read?
Its AC50 is 50 µM (active).

And the outcome [3]?
The outcome was “inactive”.

Which results are given for `CC1(C)C(C=C(Cl)Cl)C1C(=O)OCc1cccc(Oc2ccccc2)c1` (stereo unspecified)?
outcome [8]: inactive; AC50 [1]: 100 µM (active)

Which outcome [2] does the source give for `O=C(O)c1ccccc1` here?
The outcome was “inactive”.

And the outcome [3]?
Its outcome is “inactive”.

What does the source list for `CCCCOCCOCCOCc1cc2c(cc1CCC)OCO2`?
outcome [2]: inactive; outcome [3]: inactive

For `CCOC(=O)C(C)Oc1ccc(Oc2nc3ccc(Cl)cc3o2)cc1` (stereo unspecified), which outcome [2] is on record?
The outcome was “inactive”.

What about the outcome [3] of the same compound?
Its outcome is “inactive”.

With `O=C(c1ccc(O)cc1O)c1ccc(O)cc1O` as the compound, how does the outcome [1] read?
Its outcome is “inactive”.

And the outcome (PGR (gene 5241) [9])?
The outcome was “inactive”.

What about the AC50 (PGR (gene 5241) [4]) of the same compound?
The AC50 was 58.1 µM (active).

What about the outcome [6] of the same compound?
Its outcome is “inactive”.

What about the outcome (PGR (gene 5241) [10]) of the same compound?
The outcome was “inactive”.

What about the AC50 (PGR (gene 5241) [7]) of the same compound?
The AC50 was 68.3 µM (active).

For `COC(=O)CSc1cc(N=c2sc(=O)n3n2CCCC3)c(F)cc1Cl`, which outcome [2] is on record?
Its outcome is “inactive”.

What about the outcome [3] of the same compound?
The outcome was “inactive”.

With `CC(=O)S[C@@H]1CC2=CC(=O)CC[C@]2(C)[C@H]2CC[C@@]3(C)[C@@H](CC[C@@]34CCC(=O)O4)[C@H]12` as the compound, how does the outcome [8] read?
Its outcome is “inactive”.

And the outcome [1]?
The outcome was “inactive”.

What does the source list for `C[C@]12C[C@H](O)[C@H]3[C@@H](CCC4=CC(=O)CC[C@@]43C)[C@@H]1CC[C@@H]2C(=O)CO`?
outcome [5]: inactive; outcome [6]: inactive; outcome (PGR (gene 5241) [7]): inactive

Which outcome [2] does the source give for `CCCCC(CC)CN1C(=O)C2C3C=CC(C3)C2C1=O` (stereo unspecified) here?
Its outcome is “inactive”.

And the AC50 [3]?
Its AC50 is 50 µM (active).

Which outcome [11] does the source give for `N[C@@H](Cc1cc(I)c(Oc2ccc(O)c(I)c2)c(I)c1)C(=O)O` here?
Its outcome is “inactive”.

What about the outcome [2] of the same compound?
The outcome was “inactive”.

What about the outcome [3] of the same compound?
Its outcome is “inactive”.

Which results are given for `Cc1nn(C)c(Oc2ccccc2)c1C=NOCc1ccc(C(=O)OC(C)(C)C)cc1`?
outcome [2]: inactive; outcome [3]: inactive

Which outcome [2] does the source give for `S=C([S-])NCCNC(=S)[S-].[Mn+2]` here?
Its outcome is “inactive”.

And the outcome [3]?
Its outcome is “inactive”.
